Structures are written as SMILES. Results filed as inconclusive are left out. A number with no mark means an inactive call. The call rests on the fitted dose curve; in most records, active means well fitted curve in the direction sought with a large enough effect; inconclusive means small, poorly fitted or top-dose-only effect, or another doubt; inactive means no such curve, though single readings can be large or run the other way.
On the % scale 0 is the no-effect control and ±100 the full control effect.

Metallo-beta-lactamase type 2 (Klebsiella pneumoniae), sequence (C7C422 whole entry, looked up): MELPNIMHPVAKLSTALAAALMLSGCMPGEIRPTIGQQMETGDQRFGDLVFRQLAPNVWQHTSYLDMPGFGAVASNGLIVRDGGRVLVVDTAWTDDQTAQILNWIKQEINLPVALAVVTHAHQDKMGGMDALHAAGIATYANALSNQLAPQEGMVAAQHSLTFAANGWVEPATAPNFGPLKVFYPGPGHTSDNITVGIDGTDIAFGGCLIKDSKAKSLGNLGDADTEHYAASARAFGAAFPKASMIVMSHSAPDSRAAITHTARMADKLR

This experiment has as its target Metallo-beta-lactamase type 2 (Klebsiella pneumoniae) (UniProt C7C422). In words: qHTS to identify inhibitors of the New Delhi Metallo-beta-lactamase (NDM): assay validation screen against the NCATS LOPAC Collection (AID 1794843).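 Further: nitrocefin turnover by NDM-1 measured as 485 nm absorbance at plateau.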 The conditions noted are these: NDM-1 enzyme, nitrocefin hydrolysis, absorbance 485 nm; series mostly up to 38.4 µM; activity change, negative = inhibition: at the top concentration. From the text:
Assay Submitter (PI): James Inglese Ph.D., Patricia Dranchak Ph.D., Mahesh Aitha Ph.D.
Assay Development and Screening Technology Laboratory (ADST)
National Center for Advancing Translational Sciences (NCATS), Rockville, MD
National Institute of Health (NIH), Bethesda, Maryland
The metallo-beta-lactamases (MBL) are a main antibiotic resistance mechanism evolved by bacteria. There is an urgent clinical need for MBL inhibitors to mitigate this growing threat. To support a machine-based learning study, qHTS has been used to experimentally test inhibitors identified by prediction tools.
PROTOCOL TABLE (as described by Inglese et al., 2007)
SEQUENCE No. (e.g., 1, 2, 3, etc.); […] (e.g., enzyme, Incubation, Reagent, etc.); VALUE; DESCRIPTION
1; NDM-1; 4 uL of 3 nM enzyme in 50 mM HEPES (pH 7.0), 1 uM Zn2SO4, 0.01% Tween20; Use BioRaptr to dispense into Aurora black, clear bottom low base 1536-well plates
2; Compounds; 23 nL; Use Pin Tool (Wako) to transfer DMSO control and library compounds in DMSO
4; Reagent; 2 uL of 50 uM nitrocefin
6; Detector; Absorbance at 485 nm (bandwidth = 5 nm, 25 flashes/well) on Tecan Infinity
NOTES (numbers refer to sequence above)
1; Column 1 of each plate received assay buffer without enzyme and columns 2-48 received enzyme for a final assay concentration of 2 nM.
2; Control plate contained DMSO in columns 1, 2, 3, and 4.
3; Compound interaction with enzyme.
5; Substrate interaction with enzyme, plateau phase of kinetics.
6; Default reader settings were applied for absorbance read at 485 nm, bandwidth = 5 nm, 25 flashes/well.
Inglese J, Shamu CE, Guy RK. 2007. Reporting data from high-throughput screening of small-molecule libraries. Nat Chem Biol. doi:10.1038/nchembio0807-438
Yasgar A, Shinn P, Jadhav A, Auld D, Michael S, Zheng W, Austin CP, Inglese J, Simeonov A. 2008. Compound Management for Quantitative High-Throughput Screening. J Lab Autom 13:79 - 89. doi:10.1016/j.jala.2007.12.004
On to `Nc1nc(OCC2CCCCC2)c2[nH]cnc2n1`, for which the “activity change, negative = inhibition” value is -14%.
Turning to `NC(=O)C1=CN(C2OC(COP(=O)(O)OP(=O)(O)OC[C@H]3O[C@@H](n4cnc5c(N)ncnc54)[C@H](OP(=O)(O)O)[C@@H]3O)C(O)C2O)C=CC1` (stereo not given in full), the “activity change, negative = inhibition” value was -8.45%.
Then `CC1CN(S(=O)(=O)c2cccc3cnccc23)CCN1` (stereo not given), with -8.36%; and `O=C(O)CCCC[C@@H]1CCSS1`, with -4.38%.
Turning to `Cc1cc2c(cc1Cl)N(C(=O)Nc1ccc(Oc3cccnc3C)nc1)CC2`, the “activity change, negative = inhibition” value was 0.198%.
Consider `CC[C@H]1OC(=O)[C@H](C)C(O[C@H]2C[C@@](C)(OC)[C@@H](O)[C@H](C)O2)[C@H](C)[C@@H](OC2O[C@H](C)C[C@H](N(C)C)[C@H]2O)[C@](C)(O)C[C@@H](C)CN(C)[C@H](C)[C@@H](O)[C@]1(C)O` (stereo not given in full), for which the “activity change, negative = inhibition” value was 7.47%.
With `Nc1nc(Nc2ccccc2)nc2c1ncn2[C@@H]1O[C@H](CO)[C@@H](O)[C@H]1O`, the “activity change, negative = inhibition” value is -4.88%.
With `O=C(CCc1ccncc1)NNC(=O)N1Cc2ccccc2Oc2ccc(Cl)cc21`, the “activity change, negative = inhibition” value is 1.02%.
As for `O=C(CCCCCN1CCN(c2ccccc2-c2ccccc2)CC1)NC1CCCc2ccccc21` (stereo not given), the “activity change, negative = inhibition” value is 2.69%.
Take `O=C(O)CC[C@@H](C(=O)O)N1C(=O)c2ccccc2C1=O`: the “activity change, negative = inhibition” value was -3.53%.
As for `COc1ccc(/C=C/C(=O)Nc2ccccc2C(=O)O)cc1OC`, the “activity change, negative = inhibition” value is -3.37%.
In the case of `O=C1NC(=O)c2c1c(-c1ccccc1)cc1[nH]c3ccc(O)cc3c21`, the “activity change, negative = inhibition” value was 4.56%.
In the case of `O=C1NCc2c1c1c3ccccc3[nH]c1c1[nH]c3ccccc3c21` it was 41.6%.
Consider `O=C(O)CC1CCCc2ccccc2C1O` (stereo not given), for which the “activity change, negative = inhibition” value was 1.48%.
For the compound `COC(=O)C1=C(C)NC(C)=C(C(=O)OC)C1c1cccc(NC(=O)NCCCN2CCC(c3cccc(OC)c3)CC2)c1`, the “activity change, negative = inhibition” value was -0.878%.
For the compound `CN(C)c1nc(N)c(C(=O)N=C(N)N)nc1Cl`, the “activity change, negative = inhibition” value is 4.64%.
Then `O=[N+]([O-])c1ccc2c(c1)S(=O)(=O)C=C2`, with -3.08%; and `NC(N)=NC(=O)c1nc(Cl)c(N2CCCCCC2)nc1N`, with 1.34%.
For the compound `Nc1nc(SCc2ccc([N+](=O)[O-])cc2)c2ncn([C@@H]3O[C@H](CO)[C@@H](O)[C@H]3O)c2n1`, the “activity change, negative = inhibition” value was 2.92%.
Then `CN1CCc2ccccc2Cc2[nH]c3ccccc3c2CC1`, with 0.888%; and `COc1ccc(NC(=O)/C=C/c2ccc(Cl)cc2)cc1`, with -14%; and `Cc1ccc(O)c(N=Nc2ccccc2)n1`, with 6.99%.
With `CC(C)NC[C@H](O)COc1cccc2[nH]ccc12`, the “activity change, negative = inhibition” value is 1.83%.
In the case of `CC12C(=O)OC(=O)C1(C)C1CCC2O1` (stereo not given) it was 3.94%.
Turning to `CN1CC(=O)N/C1=N/C(=O)Nc1cccc(Cl)c1`, the “activity change, negative = inhibition” value was -0.465%.
For the compound `O=C(CCSCc1ccco1)NNC(=O)N1Cc2ccccc2Oc2ccc(Cl)cc21`, the “activity change, negative = inhibition” value is -3.91%.
Then `O=C1NC(O)=NC1(c1ccccc1)c1ccccc1`, with 1.38%.
In the case of `O=S(=O)(c1cccc2c(I)cccc12)N1CCCNCC1` it was -6.29%; in that of `CC(N)C(=O)OC(C)(C)Cc1ccc(Cl)cc1` (stereo not given), 0.654%; in that of `N[C@H](CCCP(=O)(O)O)C(=O)O`, 8.46%.
On to `O=C1NC(=O)/C(=C/c2ccc(-c3ccc(F)cc3O)o2)S1`, for which the “activity change, negative = inhibition” value is -1.09%.
For the compound `Nc1nc(Cl)nc2c1ncn2[C@@H]1O[C@H](CO)[C@@H](O)[C@H]1O`, the “activity change, negative = inhibition” value was -7.12%.
As to `O=C1/C(=C/c2ccsc2)CC/C1=C\c1cccs1`, the “activity change, negative = inhibition” value was 0.403%.
In the case of `Oc1cc2c(cc1O)CN(C(=S)NCCc1ccc(Cl)cc1)CCC2` it was -2.33%; in that of `O=C(O)c1cc([N+](=O)[O-])ccc1NCCCc1ccccc1`, -4.45%.
In the case of `Fc1ccc2[nH]c(CN3CCN(c4ccccn4)CC3)cc2c1` it was -0.917%.
For `CCCCN(CC)c1nc(C)nc2c1c(C)cn2-c1c(C)cc(C)cc1C`, the “activity change, negative = inhibition” value was 25.6%.
Then `CCN1/C(=C/C(C)=O)Sc2ccc(OC)cc21`, with 8.63%; and `COc1cc2c(CCNC(C)=O)c[nH]c2cc1Cl`, with 5.01%.
Take `COc1ccc2c(c1)CCC1C2CC[C@@]2(C)C1CC[C@@H]2NCCCCCCN1C(=O)CCC1=O` (stereo not given in full): the “activity change, negative = inhibition” value is -6.01%.

Source of the values: PubChem BioAssay (NCATS).
